# In PubChem BioAssay (EPA / NIEHS):
# Results filed as inconclusive are left out. Activity calls are given as the source filed them. The calls were made as follows: active = hit-call score of the fitted dose curve at least 0.9, where 1 is the maximum; inconclusive = response in the unintended direction; inactive = score below 0.9.
# Read-out: glucuronosyltransferase (UGT1A1), UGT1A1 (gene 54658)
# Experiment: CLD_UGT1A1_24hr: CellzDirect (CLD) Gene Expression Assay for glucuronosyltransferase (UGT1A1) at 24 hours (AID 2283696)
# Method: CLD_24hr is a cell-based, multiplexed-readout assay that uses hepatocyte, a human liver primary cell, with measurements taken at 24 hours after chemical dosing in a 96-well plate.CLD_UGT1A1_24hr is one of 16 assay component(s) measured or calculated from the CLD_24hr assay. It is designed to make measurements of mRNA induction, a form of inducible reporter, as detected with chemiluminescence signals by Quantitative Nuclease Protection Assay (qNPA) technology.Data from the assay component CLD_UGT1A1_24hr was analyzed at the endpoint, CLD_UGT1A1_24hr, in the positive analysis fitting direction relative to DMSO as the negative control and baseline of activity. Using a type of inducible reporter, gain-of-signal activity can be used to understand changes in the reporter gene as they relate to the gene UGT1A1. Furthermore, this assay endpoint can be referred to as a primary readout. To generalize the intended target to other relatable targets, this assay endpoint is annotated to the transferase intended target family, where subfamily is glucuronosyltransferase.
# Human hepatocyte cultures were treated daily for two consecutive days with fresh dosing solutions containing appropriate concentrations of the 320 ToxCast chemicals (chemical identities were blinded to CellzDirect and other ToxCast collaborators), vehicle control (0.2% DMSO), and positive control inducers as summarized in Table 1. Due to the large number of treatment groups and chemicals examined, the ToxCast chemicals were divided into two groups (spanning two independent cultures of hepatocytes from separate donor preparations (Hu778: ToxCast plates 1 and 2; Hu776: ToxCast plates 3 and 4). Each preparation of human hepatocyte cultures was treated with respective vehicle control, medium only control, set of six positive controls/reference chemicals for the five hepatic receptor pathways, and a subset of eight of the ToxCast chemicals (indoxacarb, pyrithiobac-sodium, norflurazon, cyhalofop-butyl, methomyl, thiram, acetochlor, and propiconazole). These replicate data, coupled with internal replicates designed within the blinded ToxCast chemical library, provided additional data to evaluate interindividual differences between hepatocyte preparations and their potential impact on chemical profiles.Cell morphology and integrity were evaluated using phase-contrast microscopy as an indicator of hepatocyte cell health (Tyson & Green, 1987). Cultures for each treatment group (i.e., media, vehicle [0.2% DMSO], positive control inducers [multiple concentrations], and the ToxCast chemicals [multiple concentrations]) were observed and cell morphology was assessed relative to vehicle control cultures at each harvest time point (0, 6, 24, or 48 h). […] Images were evaluated at the conclusion of the study to assess changes in cell integrity and account for the effects of chemical exposure on uncharacteristic changes in concentration-dependent gene expression profiles. The results from these determinations of apparent cytotoxicity were annotated (yes/no) alongside the corresponding qNPA data for reference.At the conclusion of each treatment period, hepatocyte cultures (96-well) were washed with 1 volume of HBSS, lysed by addition of 25 ul ArrayPlate lysis buffer (HTG, Tucson, AZ), and 70 ul/well of Denaturation Oil, denatured by incubation at 95C for 10 min, and frozen at approximately -70C until analysis by nuclease protection assay (qNPA) (Roberts et al., 2007). For qNPA analysis, cell lysates were thawed at 50C for approximately 30 min, qNPA probes were added, and samples were incubated at 95C for 10 min to begin the detection process by denaturing the target RNA, dissociating the duplexes and secondary structure hybridization. At the conclusion of the hybridization period, S1 nuclease reagent was added to each sample to digest all nonprotected nucleotides at 50C for 60-90 min. […]
SMILES,outcome,AC50
CC[C@H](C)[C@H]1O[C@]2(C=C[C@@H]1C)C[C@@H]1C[C@@H](C/C=C(\C)[C@@H](O[C@H]3C[C@H](OC)[C@@H](O[C@H]4C[C@H](OC)[C@@H](NC)[C@H](C)O4)[C@H](C)O3)[C@@H](C)/C=C/C=C3\CO[C@@H]4[C@H](O)C(C)=C[C@@H](C(=O)O1)[C@]34O)O2,inactive,–
CON=C(C(=O)OC)c1ccccc1CON=C(C)c1cccc(C(F)(F)F)c1,inactive,–
CSC1=N[C@@](C)(c2ccccc2)C(=O)N1Nc1ccccc1,inactive,–
CSc1nc(NC(C)C)nc(NC(C)C)n1,inactive,–
Cc1ccn2nc(S(=O)(=O)Nc3c(F)cccc3F)nc2n1,inactive,–
CCC(CC)Nc1c([N+](=O)[O-])cc(C)c(C)c1[N+](=O)[O-],inactive,–
CCOP(=O)(NC(C)C)Oc1ccc(SC)c(C)c1 (stereo not given),inactive,–
CCC(=O)Nc1ccc(Cl)c(Cl)c1,inactive,–
CCOP(=S)(OCC)SCCSCC,–,24.6 µM (active)
CNC(=O)Oc1cccc2c1OC(C)(C)O2,inactive,–
CCOP(=S)(OCC)OC(Cl)C(Cl)(Cl)Cl (stereo not given),inactive,–
COP(=O)(OC)OC(Br)C(Cl)(Cl)Br (stereo not given),inactive,–
CCOC(=O)CC(SP(=O)(OC)OC)C(=O)OCC (stereo not given),inactive,–
CC(COc1ccc(Oc2ccccc2)cc1)Oc1ccccn1 (stereo not given),–,4.08 µM (active)
COc1ccc(C(=CC(=O)N2CCOCC2)c2ccc(Cl)cc2)cc1OC,inactive,–
CNC(=O)ON=C(SC)C(=O)N(C)C,inactive,–
CCOP(=S)(Oc1cnc(C(C)(C)C)nc1)OC(C)C (stereo not given),–,3.14 µM (active)
Nc1nc(N)nc(NC2CC2)n1,inactive,–
CCOP(=S)(OCC)Oc1ccc2c(C)c(Cl)c(=O)oc2c1,–,1.09 µM (active)
CCC(=NOC/C=C/Cl)C1=C(O)CC(C2CCOCC2)CC1=O (stereo not given),inactive,–

SMILES,outcome,AC50
COc1cccc(C(=O)NN(C(=O)c2cc(C)cc(C)c2)C(C)(C)C)c1C,–,4.26 µM (active)
CC(Oc1cccc(Cl)c1)C(=O)O (stereo not given),inactive,–
S=C1NCCN1,inactive,–
CN1COCN(Cc2cnc(Cl)s2)C1=N[N+](=O)[O-],inactive,–
CCOP(=O)(OCC)Oc1cc(C)nc(C(C)C)n1,inactive,–
O=C(O)c1cc(Oc2ccc(C(F)(F)F)cc2Cl)ccc1[N+](=O)[O-],inactive,–
C#CCC1=C(C)C(OC(=O)C2C(C=C(C)C)C2(C)C)CC1=O (stereo not given),inactive,–
CCc1cccc(CC)c1N(COC)C(=O)CCl,inactive,–
CCCSP(=O)(OCC)SCCC,inactive,–
CCCOCC(=Nc1ccc(Cl)cc1C(F)(F)F)n1ccnc1,inactive,–
CCc1cnc(C2=NC(C)(C(C)C)C(=O)N2)c(C(=O)O)c1 (stereo not given),inactive,–
C#CC(C)(C)NC(=O)c1cc(Cl)cc(Cl)c1,–,1.69 µM (active)
CC(C)=CC1C(C(=O)OCN2C(=O)C3=C(CCCC3)C2=O)C1(C)C (stereo not given),inactive,–
COP(=O)(NC(C)=O)SC (stereo not given),inactive,–
C[Si](Cn1cncn1)(c1ccc(F)cc1)c1ccc(F)cc1,inactive,–
CSc1nnc(C(C)(C)C)c(=O)n1N,inactive,–
CCOP(=S)(OCC)Oc1cc(C)nc(C(C)C)n1,–,1.92 µM (active)
CCNc1nc(Cl)nc(NC(C)(C)C#N)n1,inactive,–
O=c1ccc(=O)[nH][nH]1,inactive,–
CC(C)[C@H](C(=O)O[C@H](C#N)c1cccc(Oc2ccccc2)c1)c1ccc(Cl)cc1,inactive,–
